The panel holds about 83,000 compounds, 20% with a hit somewhere; the sample as a whole holds those more often.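 The test compound was applied at a single concentration to cells in 96-well plates for 48 hours, and percent growth was recorded.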 Unmarked numbers belong to inactive results. Activity calls are given as the source filed them. How the source made its calls: active means growth percent below 10; inactive means the rest.

Common to all, as to test: NCI-60 one-dose screen, 48 h (100 = growth as untreated, 0 = no growth, -100 = all killed)
For one assay, the system named is SR leukemia. The following applies: 10 µM unless noted.
The test system of another assay is RPMI-8226 leukemia. The following applies: 10 µM unless noted.
Another assay concerns OVCAR-8 ovarian. The following applies: 10 µM unless noted.
The next assay deals with OVCAR-5 ovarian. The following applies: 10 µM unless noted.
The next assay has as its system OVCAR-4 ovarian. The settings on record: 10 µM unless noted.
The test system of a further assay is SK-OV-3 ovarian. The following applies: 10 µM unless noted.
For a further assay, the system named is IGROV1 ovarian. The following applies: 10 µM unless noted.
The next assay relates to OVCAR-3 ovarian. The following applies: 10 µM unless noted.
In the next assay the test system is NCI/ADR-RES ovarian. The settings on record: 10 µM unless noted.
In a further assay the test system is T-47D breast. The following applies: 10 µM unless noted.
The next assay concerns BT-549 breast. The settings on record: 10 µM unless noted.
Another assay deals with MDA-MB-435 melanoma. The following applies: 10 µM unless noted.
In the next assay the test system is SW-620 colon. The following applies: 10 µM unless noted.
The next assay relates to MCF7 breast. The following applies: 10 µM unless noted.
The next assay concerns HCT-116 colon. The following applies: 10 µM unless noted.
A further assay relates to KM12 colon. The following applies: 10 µM unless noted.
In another assay the test system is HCC-2998 colon. The following applies: 10 µM.

For the molecule `COC(=O)c1ccc2c(C(=Nc3ccc(N(C)C(=O)CN4CCN(C)CC4)cc3)c3ccccc3)c(O)[nH]c2c1`, the growth was 6.5% (active) in the assay on SR leukemia; 62.4% in the assay on RPMI-8226 leukemia; 53.2% with OVCAR-8 ovarian; 64.5% in the assay with OVCAR-5 ovarian; 68.5% in the assay on OVCAR-4 ovarian; 53.2% in the assay with SK-OV-3 ovarian. Further, the growth in the assay with IGROV1 ovarian was 33.6%; in the assay on OVCAR-3 ovarian, 91.3%; in the assay with NCI/ADR-RES ovarian, 82.2%; in the assay on T-47D breast, 47.4%; in the assay with BT-549 breast it was 55.8%; with MDA-MB-435 melanoma, 72.6%. Besides, the growth was 67.4% with SW-620 colon, 33.5% with MCF7 breast, 20.2% with HCT-116 colon and 8.95% (active) in the assay with KM12 colon.
On to `CC(=O)c1c(C)c2cnc(Nc3ccc(N4CCNCC4)cn3)nc2n(C2CCCC2)c1=O`, for which the growth with SR leukemia is -18.7% (active); in the assay with RPMI-8226 leukemia, 28.2%; with OVCAR-8 ovarian, 52.3%; with OVCAR-5 ovarian it was 37.8%; in the assay on OVCAR-4 ovarian, 62%; in the assay on SK-OV-3 ovarian it was 36.5%. Further, the growth is 27.2% with IGROV1 ovarian; 74.6% in the assay on OVCAR-3 ovarian; 72.4% in the assay with NCI/ADR-RES ovarian; 55.7% in the assay on T-47D breast; 50.5% with BT-549 breast; 45.5% in the assay with MDA-MB-435 melanoma. Moreover, the growth in the assay with SW-620 colon is 27.3%; in the assay on MCF7 breast it was 27.4%; in the assay on HCT-116 colon, 10.6%; in the assay with HCC-2998 colon it was 57.3%; in the assay with KM12 colon, 11.3%.
For the molecule `Cc1cnc(NC(=O)Nc2cc(Br)c(C)cc2OC[C@@H]2CNCCO2)cn1`, the growth in the assay with SR leukemia was -18.5% (active); in the assay on RPMI-8226 leukemia it was 13%; with OVCAR-8 ovarian, 1.6% (active); with OVCAR-5 ovarian, 36.6%; with OVCAR-4 ovarian, 45.6%; in the assay on SK-OV-3 ovarian it was 32%. The growth in the assay on IGROV1 ovarian is 30.5%; with OVCAR-3 ovarian it was 22.2%; in the assay with NCI/ADR-RES ovarian, 7.93% (active); with T-47D breast, -46.5% (active); in the assay on BT-549 breast, 23.6%; in the assay with MDA-MB-435 melanoma, -36.2% (active). For the same molecule, the growth in the assay with SW-620 colon is 20.8%; in the assay on MCF7 breast, 2% (active); in the assay with HCT-116 colon, 10.4%; in the assay with KM12 colon, 15%.
Take `CO[C@@H](C)Cn1c(=O)n(C)c2cnc3ccc(-c4cncc(C(C)(C)O)c4)cc3c21`: the growth with SR leukemia was -2.77% (active); with RPMI-8226 leukemia it was -16.8% (active); in the assay with OVCAR-8 ovarian, -13% (active); with OVCAR-5 ovarian, 5.28% (active); in the assay on OVCAR-4 ovarian, -14.6% (active); with SK-OV-3 ovarian it was -36.5% (active). For the same molecule, the growth was -25.7% (active) with IGROV1 ovarian; 8.39% (active) in the assay on OVCAR-3 ovarian; -1.12% (active) with NCI/ADR-RES ovarian; -21.9% (active) in the assay with T-47D breast; -6.62% (active) in the assay with BT-549 breast; 0.636% (active) with MDA-MB-435 melanoma. Moreover, the growth with SW-620 colon is 9.31% (active); in the assay on MCF7 breast, 6.25% (active); in the assay with HCT-116 colon, 3.72% (active); in the assay with KM12 colon it was 5.54% (active).
Take `CC#CC(=O)N1CCC[C@H]1c1nc(-c2ccc(C(=O)Nc3ccccn3)cc2)c2c(N)nccn12`: the growth in the assay with SR leukemia is 68.3%; in the assay on RPMI-8226 leukemia, 79.7%; in the assay with OVCAR-8 ovarian it was 77.8%; in the assay with OVCAR-5 ovarian it was 78.5%; in the assay on OVCAR-4 ovarian it was 99.5%; in the assay on SK-OV-3 ovarian it was -0.746% (active). In addition, the growth in the assay on IGROV1 ovarian was 64.8%; with OVCAR-3 ovarian, 86.5%; in the assay with NCI/ADR-RES ovarian it was 94.3%; with T-47D breast, 58.1%; with BT-549 breast, 84.5%; in the assay with MDA-MB-435 melanoma, 91.5%. In addition, the growth in the assay with SW-620 colon was 112%; in the assay with MCF7 breast, 77.5%; with HCT-116 colon, 83.7%; in the assay with KM12 colon it was 91.8%.
As to `C=CCN(/C=C1/C(=O)O[C@H](COC)[C@@]2(C)C1=C(O)C(=O)C1=C2[C@H](OC(C)=O)C[C@]2(C)C(=O)CC[C@@H]12)CC=C`, the growth with SR leukemia is 0.113% (active); in the assay with RPMI-8226 leukemia, 35.2%; in the assay with OVCAR-8 ovarian it was 29.4%; with OVCAR-5 ovarian, 20.5%; in the assay with OVCAR-4 ovarian it was 30.6%; in the assay with SK-OV-3 ovarian it was -19.6% (active). Moreover, the growth was -1.93% (active) in the assay with IGROV1 ovarian; 21% in the assay on OVCAR-3 ovarian; 35.4% in the assay with NCI/ADR-RES ovarian; -10.6% (active) with T-47D breast; -7.68% (active) in the assay on BT-549 breast; 21.4% with MDA-MB-435 melanoma. The growth in the assay on SW-620 colon is 39.8%; in the assay on MCF7 breast, 11.8%; in the assay with HCT-116 colon, 14.6%; with HCC-2998 colon it was -20.4% (active); with KM12 colon it was 22.4%.
As for `O=C1NC(=O)C(c2cnc3ccccn23)=C1c1cn2c3c(cc(F)cc13)CN(C(=O)N1CCCCC1)CC2`, the growth with SR leukemia was 10%; in the assay on RPMI-8226 leukemia, 60.8%; with OVCAR-8 ovarian, 19.7%; with OVCAR-5 ovarian it was 102%; with OVCAR-4 ovarian it was 38.7%; in the assay with SK-OV-3 ovarian, 39.4%. For the same molecule, the growth is 53.3% with IGROV1 ovarian; 52.8% in the assay on OVCAR-3 ovarian; 74.4% in the assay on NCI/ADR-RES ovarian; 33.8% with T-47D breast; 61.1% in the assay with BT-549 breast; 51.2% in the assay with MDA-MB-435 melanoma. Also, the growth in the assay on SW-620 colon was 59.6%; in the assay with MCF7 breast, 35.2%; with HCT-116 colon it was 17.1%; in the assay with KM12 colon, 46.2%.
On to `C[C@H](NC(=O)c1c(N)nn2cccnc12)c1cc2cccc(C#Cc3cnn(C)c3)c2c(=O)n1-c1ccccc1`, for which the growth is 3.42% (active) in the assay on SR leukemia; 4.95% (active) with RPMI-8226 leukemia; 28.1% with OVCAR-8 ovarian; 45.1% in the assay with OVCAR-5 ovarian; 31.1% in the assay with OVCAR-4 ovarian; -1.83% (active) in the assay on SK-OV-3 ovarian. Moreover, the growth is -22.7% (active) in the assay on IGROV1 ovarian; 19.9% in the assay on OVCAR-3 ovarian; 31.1% with NCI/ADR-RES ovarian; -22.3% (active) in the assay on T-47D breast; 2.12% (active) in the assay on BT-549 breast; 30.9% with MDA-MB-435 melanoma. Further, the growth in the assay with SW-620 colon is 13.4%; in the assay with MCF7 breast it was 5.42% (active); in the assay with HCT-116 colon, 1.33% (active); in the assay with KM12 colon, -14% (active).
`Cc1cc(-c2cc(O)ccc2Cl)cc2nnc(Nc3ccc(OCCN4CCCC4)cc3)nc12`: the growth was -35% (active) in the assay on SR leukemia; -43.9% (active) in the assay on RPMI-8226 leukemia; -63.6% (active) with OVCAR-8 ovarian; -83.5% (active) with OVCAR-5 ovarian; -81.9% (active) in the assay on OVCAR-4 ovarian; -77.7% (active) in the assay with SK-OV-3 ovarian. For the same molecule, the growth in the assay with IGROV1 ovarian was -60.2% (active); with OVCAR-3 ovarian it was -79.7% (active); in the assay with NCI/ADR-RES ovarian, -69.3% (active); with T-47D breast, -47.8% (active); in the assay with BT-549 breast, -50.7% (active); with MDA-MB-435 melanoma, -73.3% (active). Also, the growth with SW-620 colon was -74.8% (active); in the assay on MCF7 breast, -54.4% (active); with HCT-116 colon, -57.5% (active); with HCC-2998 colon it was -72.6% (active); in the assay with KM12 colon, -76.2% (active).

For the origin of these results see PubChem BioAssay (NCI).
